Experimental findings from the supplement of paper PMC7184167 are described below.

Where a name gives a salt, the structure may show the parent alone.

The subject of the experiment is replication-induced senescent mouse newborn dermal fibroblasts (NBF). Description: relative cell viability of senescent cells (fraction); higher = less killing of senescent cells. Conditions: 1 µM; 3 days. How it is done:
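Replication-induced senescent newborn mouse skin fibroblasts (NBFs) in 24-well plates were treated with a Selleck FDA-approved drug library at 1 µM for 3 days.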
For `O=C1CCC(N2C(=O)c3ccccc3C2=O)C(=O)N1` (stereo not given) [Thalidomide], the relative cell viability was found to be 0.296.

As for `CC1=C(/C=C/C(C)=C/C=C/C(C)=C/C(=O)O)C(C)(C)CCC1` [Tretinoin], the relative cell viability is 0.466.

As for `Clc1ccccc1C(c1ccccc1)(c1ccccc1)n1ccnc1` [Clotrimazole], the relative cell viability was 1.01.

`C=C1/C(=C\C=C2/CCC[C@]3(C)[C@@H]([C@H](C)/C=C/[C@H](C)C(C)C)CC[C@@H]23)C[C@@H](O)C[C@@H]1O` [Doxercalciferol] came in with a relative cell viability of 1.22.

`COc1ccccc1OCC(O)CN1CCN(CC(=O)Nc2c(C)cccc2C)CC1` (stereo not given) [Ranolazine] registered a relative cell viability of 0.994.

For the compound `Cc1ccc(Nc2nccc(N(C)c3ccc4c(C)n(C)nc4c3)n2)cc1S(N)(=O)=O`, the relative cell viability turned out to be 1.05.

Compound `c1ccc(-c2ccc(C(c3ccccc3)n3ccnc3)cc2)cc1` (stereo not given) [Bifonazole] gave a relative cell viability of 0.877.

The compound `Cc1nc(Nc2ncc(C(=O)Nc3c(C)cccc3Cl)s2)cc(N2CCN(CCO)CC2)n1` [Dasatinib] returned a relative cell viability of 1.39.

In turn, `CC(=O)OCC(=O)[C@@]12N=C(C)O[C@@H]1C[C@H]1[C@@H]3CCC4=CC(=O)C=C[C@]4(C)[C@H]3[C@@H](O)C[C@@]12C` [Deflazacort] displayed a relative cell viability of 1.04.

`Cc1ccc(NC(=O)c2ccc(CN3CCN(C)CC3)cc2)cc1Nc1nc(-c2cccnc2)cs1` [Masitinib (AB1010)] registered a relative cell viability of 0.602.

Compound `Nc1ccccc1NC(=O)c1ccc(CNc2nccc(-c3cccnc3)n2)cc1` [Mocetinostat (MGCD0103)] returned a relative cell viability of 0.36.

`CC(C)NCC(O)COc1ccc(COCCOC(C)C)cc1` (stereo not given) [Bisoprolol fumarate] displayed a relative cell viability of 0.929.

`CCOC(=O)[C@H](CCc1ccccc1)N[C@@H](C)C(=O)N1[C@H](C(=O)O)C[C@@H]2CCC[C@@H]21` [Ramipril]: the relative cell viability was 0.96.

Turning to `CC(C)OC(=O)OCOP(=O)(CO[C@H](C)Cn1cnc2c(N)ncnc21)OCOC(=O)OC(C)C` [Tenofovir Disoproxil Fumarate], the relative cell viability was 0.84.

`CN(C)[C@@H](CCOc1cccc2ccccc12)c1ccccc1` [Dapoxetine HCl] displayed a relative cell viability of 1.08.

In the case of `CC1(C)CCC(c2ccc(Cl)cc2)=C(CN2CCN(c3ccc(C(=O)NS(=O)(=O)c4ccc(N[C@H](CCN5CCOCC5)CSc5ccccc5)c(S(=O)(=O)C(F)(F)F)c4)cc3)CC2)C1` [Navitoclax (ABT-263)], the relative cell viability was 1.04.

As to `CC1(C)O[C@@H]2C[C@H]3[C@@H]4CCC5=CC(=O)C=C[C@]5(C)[C@@]4(F)[C@@H](O)C[C@]3(C)[C@]2(C(=O)CO)O1` [Triamcinolone Acetonide], the relative cell viability was 1.02.

On to `NS(=O)(=O)c1cc2c(cc1Cl)N=CNS2(=O)=O` [Chlorothiazide], for which the relative cell viability is 0.952.

`C[C@@H]1CN(c2c(F)c(N)c3c(=O)c(C(=O)O)cn(C4CC4)c3c2F)C[C@H](C)N1` [Sparfloxacin] came in with a relative cell viability of 0.71.

`CN1CCC[C@@H]1CCO[C@](C)(c1ccccc1)c1ccc(Cl)cc1` [Clemastine Fumarate]: the relative cell viability stood at 1.07.

The compound `COc1cc(Nc2c(C#N)cnc3cc(OCCCN4CCN(C)CC4)c(OC)cc23)c(Cl)cc1Cl` [Bosutinib (SKI-606)] showed a relative cell viability of 0.0801.

In turn, `NC(=O)c1ccc(I)c([N+](=O)[O-])c1` [Iniparib (BSI-201)] gave a relative cell viability of 0.209.

In turn, `COCCOC(=O)C1=C(C)NC(C)=C(C(=O)OC(C)C)C1c1cccc([N+](=O)[O-])c1` (stereo not given) [Nimodipine] had a relative cell viability of 1.15.

Consider `CC(C)Cc1ccc(C(C)C(=O)O)cc1` (stereo not given) [Ibuprofen], for which the relative cell viability worked out at 0.765.

As for `CS(=O)(=O)OCCCCOS(C)(=O)=O` [Busulfan], the relative cell viability came to 1.03.

Consider `C#Cc1cccc(Nc2ncnc3cc(OC)c(OCCCCCCC(=O)NO)cc23)c1`, for which the relative cell viability was 1.02.

As to `CO[C@H]1C[C@@H]2CC[C@@H](C)[C@@](O)(O2)C(=O)C(=O)N2CCCC[C@H]2C(=O)O[C@H]([C@H](C)C[C@@H]2CC[C@@H](OC(=O)C(C)(CO)CO)[C@H](OC)C2)CC(=O)[C@H](C)/C=C(\C)[C@@H](O)[C@@H](OC)C(=O)[C@H](C)C[C@H](C)/C=C/C=C/C=C/1C`, the relative cell viability amounted to 0.603.

The compound `NCCCC(O)(P(=O)(O)O)P(=O)(O)O` [Alendronate sodium trihydrate] returned a relative cell viability of 0.251.

On to `CN1CCN(c2ccc3nc(-c4c(N)c5c(F)cccc5[nH]c4=O)[nH]c3c2)CC1` [Dovitinib (TKI-258, CHIR-258)], for which the relative cell viability is 0.589.

`CCOc1nc2cccc(C(=O)O)c2n1Cc1ccc(-c2ccccc2-c2nnn[nH]2)cc1` [Candesartan] came in with a relative cell viability of 1.02.

Consider `Oc1ccc(/C=C/c2cc(O)cc(O)c2)cc1` [Resveratrol], for which the relative cell viability was determined as 1.02.

`CC(C)[C@H](O)C(=O)N[C@@H](C)C(=O)N[C@@H]1C(=O)N(C)CCc2ccccc21` gave a relative cell viability of 0.981.

In the case of `Nc1ccn([C@H]2CC[C@@H](CO)O2)c(=O)n1` [Zalcitabine], the relative cell viability was 0.129.

On to `C[C@]1(O)C[C@@H](c2nc(-c3ccc4ccc(-c5ccccc5)nc4c3)c3c(N)nccn32)C1` [Linsitinib (OSI-906)], for which the relative cell viability is 0.445.

`C=C1/C(=C\C=C2/CCC[C@]3(C)[C@@H]([C@H](C)CCCC(C)C)CC[C@@H]23)C[C@@H](O)C[C@@H]1O` [Alfacalcidol] registered a relative cell viability of 0.249.

In turn, `COc1ccccc1OCC(O)CO` (stereo not given) [Guaifenesin] came in with a relative cell viability of 1.12.

Compound `CC(=O)O[C@H]1C(=O)[C@@]2(C)[C@H]([C@H](OC(=O)c3ccccc3)[C@]3(O)C[C@H](OC(=O)[C@H](O)[C@@H](NC(=O)c4ccccc4)c4ccccc4)C(C)=C1C3(C)C)[C@]1(OC(C)=O)CO[C@@H]1C[C@@H]2O` [Paclitaxel] came in with a relative cell viability of 0.398.

Compound `Nc1ncn([C@@H]2O[C@H](CO)[C@@H](O)[C@H]2O)c(=O)n1` [Azacitidine] yielded a relative cell viability of 0.436.

As for `Cc1cn(-c2cc(NC(=O)c3ccc(C)c(Nc4nccc(-c5cccnc5)n4)c3)cc(C(F)(F)F)c2)cn1` [Nilotinib (AMN-107)], the relative cell viability is 0.044.

Compound `COc1cc2ncnc(Nc3ccc(F)c(Cl)c3)c2cc1OCCCN1CCOCC1` [Gefitinib (ZD1839)] had a relative cell viability of 1.01.
